Assay outcomes as filed in PubChem.
GRIN3A LBD mod – binders of NR3A ligand-binding domain, primary screen, biophysical, differential scanning fluorimetry, uHTS; Glutamate receptor ionotropic, NMDA 3A (GRIN3A) ligand-binding domain; NR3A LBD differential scanning fluorimetry, Tm shift; 0% = protein alone, 100% = glycine-bound protein; Tm shift relative to glycine control, % at 25 µM; 340,000 compounds, 2.5% hits; AID 1259313, 2017;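 active = melting temperature shift of at least 10% of the positive control shift, at one fixed dose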
MPTP inh – mitochondrial permeability transition pore inhibitors, primary screen, biochemical, isolated mouse mitochondria, absorbance. inhibition, % at 10 µM. 360,000 compounds, 1.4% hits. Ca2+ swelling absorbance, 30 min. AID 602449, 2012;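 active = inhibition of 50% or more, scaled per plate between neutral and stimulator controls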;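 note: 0% = DMSO wells given calcium and 100% = 1 mM EGTA wells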
CRFR2-BP ag – agonists of CRF-BP/CRF-R2 complex, primary screen, cell-based, HEK293, calcium dye fluorescence, uHTS; 350,000 compounds, 0.46% hits; AID 588473, 2011; calcium dye fluorescence (FLIPR); percent of saturating CRF peptide response; activation, % at 13.2 µM;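 active = activation of at least 50%, plus an integration ratio under a set limit after plate pattern correction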;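 note: plate controls were neutral control wells without compound for no effect and CRF at EC100 for full effect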
TMEM16A act – TMEM16A chloride channel activators or potentiators, primary screen, cell-based, HTS. Anoctamin-1 (Mus musculus), Q8BHY3. HEK293 TMEM16A/YFP-H148Q/I152L, iodide quench fluorescence; active compounds read low. B-score at 10 µM. 340,000 compounds, 0.3% hits. AID 623877, 2012;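 active = fluorescence-ratio B-score plate-corrected deviation score at least 3 library SD below zero, with starting fluorescence score within 5 deviations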;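 note: channel opened by trigger with iodide after compound preincubation; score built on the fluorescence ratio of max minus min over baseline; more negative score means more quench and so TMEM16A activation or potentiation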
Target sequence (Q8BHY3 whole entry, looked up): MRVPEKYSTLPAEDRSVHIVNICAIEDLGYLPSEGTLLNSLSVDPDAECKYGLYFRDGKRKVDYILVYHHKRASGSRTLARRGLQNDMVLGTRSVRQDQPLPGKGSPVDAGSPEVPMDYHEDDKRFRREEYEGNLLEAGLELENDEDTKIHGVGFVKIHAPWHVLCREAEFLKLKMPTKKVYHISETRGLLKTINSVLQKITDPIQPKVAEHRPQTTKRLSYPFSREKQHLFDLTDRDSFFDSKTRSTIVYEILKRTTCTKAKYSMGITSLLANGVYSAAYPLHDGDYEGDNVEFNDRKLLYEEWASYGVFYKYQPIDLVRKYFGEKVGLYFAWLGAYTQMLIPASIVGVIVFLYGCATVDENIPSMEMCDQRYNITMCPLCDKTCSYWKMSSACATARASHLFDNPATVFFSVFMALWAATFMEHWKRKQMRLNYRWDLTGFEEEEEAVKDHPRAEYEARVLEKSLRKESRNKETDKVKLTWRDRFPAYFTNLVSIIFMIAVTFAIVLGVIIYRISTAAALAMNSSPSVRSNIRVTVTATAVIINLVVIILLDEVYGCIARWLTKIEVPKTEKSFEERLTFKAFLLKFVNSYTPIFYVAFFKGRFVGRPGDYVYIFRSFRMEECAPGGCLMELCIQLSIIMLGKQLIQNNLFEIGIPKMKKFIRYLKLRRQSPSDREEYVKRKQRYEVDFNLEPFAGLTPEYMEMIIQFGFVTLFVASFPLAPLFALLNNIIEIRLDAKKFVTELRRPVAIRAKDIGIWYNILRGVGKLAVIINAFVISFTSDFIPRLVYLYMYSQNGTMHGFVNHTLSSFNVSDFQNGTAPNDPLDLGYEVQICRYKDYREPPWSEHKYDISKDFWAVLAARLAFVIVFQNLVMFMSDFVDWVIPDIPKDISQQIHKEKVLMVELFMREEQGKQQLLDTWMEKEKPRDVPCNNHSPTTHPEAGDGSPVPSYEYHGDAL
CRFBP-R2 block – antagonists of CRF-BP/CRF-R2 complex, primary screen, cell-based, HEK293, calcium dye fluorescence, uHTS. inhibition, % at 11.8 µM. CRF-induced calcium fluorescence. AID 588475, 2011. 350,000 compounds, 0.59% hits;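 active = inhibition of the ligand-induced calcium signal above about 50% at the single tested concentration, limit read from the data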
ANO1 block – TMEM16A chloride channel inhibitors, primary screen, cell-based, HTS; normalized B-score (activity score, 25-100; higher = stronger inhibition) at 10 µM; HEK293 TMEM16A/YFP iodide influx fluorescence, ionomycin; Anoctamin-1 (Mus musculus), Q8BHY3; 310,000 compounds, 1.2% hits; AID 588511, 2011;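 active = ratio plate-corrected score three or more library SD toward inhibition, starting fluorescence score within five deviations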;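 note: score derived from kinetic fluorescence span divided by baseline fluorescence per well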
Rh123 counter – fluorescence retest of MPTP screen hits in isolated mitochondria, single concentration. shares compounds with MPTP inh. 5,000 compounds, 78% hits. inhibition, % at 10 µM. membrane potential, Rhodamine 123 fluorescence; in the data active = inhibition above about 22%;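 note: 0% = DMSO vehicle and 100% = positive control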
MPTP swell DR – mitochondrial permeability transition pore inhibitors, dose response, biochemical, absorbance, uHTS hits; AID 651561, 2012; isolated mitochondria swelling; shares compounds with MPTP inh; IC50, µM; 780 compounds, 58% hits; in the data active = IC50 below about 20 µM
MPTP cs DR – fluorescent counter-screen in isolated mitochondria, dose response, counter-screen for MPTP inhibitor project, biochemical, fluorescence, uHTS hits; AID 651564, 2012; IC50, µM; 780 compounds, 49% hits; shares compounds with MPTP inh; isolated mitochondria counterscreen, fluorescence read-out; in the data active = IC50 below about 80 µM
* = called active by the depositor; i = inactive; . = not tested or not shown. In the library only some 5.1% were active in any assay of this set; here they are far more common.

SMILES	GRIN3A LBD mod	MPTP inh	CRFR2-BP ag	TMEM16A act	CRFBP-R2 block	ANO1 block	Rh123 counter	others
CC(=O)Nn1cnc2c(c1=O)C1(CCCCC1)Cc1ccccc1-2	6	1	-2	i	-3	i	.
COc1ccc(CNC(=O)CCNC(=O)C2CCN(S(=O)(=O)c3ccc(OC)cc3)CC2)cc1	.	0	39	.	14	.	.
O=c1[nH]c(=O)n(Cc2ccco2)c2c1C(C(F)(F)F)(C(F)(F)F)N=C(CCC1CCCCC1)N2	3	70*	1	i	-33	i	90*
CCN(CC)CCNc1ccc(CO)c2sc3ccccc3c(=O)c12	-1	60*	3	i	-4	i	-6
NCCc1c(-c2ccccc2)n(-c2ccccc2)c2ccccc12	-4	79*	11	i	-128	.	-14
CN1CCc2c(sc(N)c2C(=O)c2ccc(Cl)cc2)C1	0	0	5	i	9	i	.
C=CCn1c(=NC(=O)c2cc(Cl)sc2Cl)sc2cc(S(N)(=O)=O)ccc21	-437	5	1	i	-16	i	.
CC1(C)CCC(=O)N2CC[C@H]3c4cc5ccccc5nc4C[C@@H]1[C@H]32	-6	0	-1	i	18	.	.
COc1ccccc1OCCNC(=O)CCNS(=O)(=O)c1ccc(C)cc1	1	-2	0	i	14	.	.
CCCCNC(=O)[C@]1(C)CCC[C@@]2(C)C3CC[C@@]4(C)C[C@]3(CCC21)CC4=O (stereo partly specified)	0	0	2	i	-12	.	.
COc1ccc2c(COC(=O)CNS(=O)(=O)c3ccccc3)cc(=O)oc2c1	-1	-2	0	i	1	.	.
Cc1nc(SCc2nc3ccc(C(F)(F)F)cc3[nH]2)c2oc3ccccc3c2n1	5	50*	1	i	-4	.	89*
O=C1c2cccc3cccc(c23)C(=O)N1CC1CCN(CC(O)COCc2ccc3c(c2)OCO3)CC1 (stereo unspecified)	1	56*	0	i	-19	i	5	MPTP swell DR=9.6*;MPTP cs DR=26*
O=[N+]([O-])c1ccc(NS(=O)(=O)c2ccc(Cl)c(Cl)c2)cc1	.	86*	.	.	.	.	102*
Cc1onc(-c2ccccc2)c1C(=O)OCC(=O)Nc1ccc(OC(F)(F)F)cc1	12*	86*	24	i	-26	.	91*
O=C(Nc1ccc(F)cc1)Nc1ccc(S(=O)(=O)N2CCCC2)cc1	28*	83*	1	i	-13	.	100*
Cn1nnnc1SCCNCc1cc(Cl)ccc1OCc1ccccc1	-2	83*	0	i	32	i	31*
Cc1ccc(S(=O)(=O)N(C)C)cc1NC(=O)CN1C(=O)NC2(CCc3ccccc32)C1=O (stereo unspecified)	.	0	-2	.	2	.	.
CC(=O)Nc1ccc(NC(=O)CSc2nnc(NC(=O)C3CC(=O)N(c4ccc(F)cc4)C3)s2)cc1 (stereo unspecified)	-1	-2	1	i	3	i	.
Cc1ccc(S(=O)(=O)N2[C@@H](Cc3ccccc3)CO[C@H]2CC(=O)c2ccccc2)cc1	.	0	.	.	.	.	.
O=C(CNc1cc(S(=O)(=O)N2CCCC2)ccc1OCC(F)(F)F)Nc1cccc(C(F)(F)F)c1	5	51*	0	i	44	i	48*
CCc1noc(C)c1C(=O)NCCc1ccccc1	1	-3	-1	i	3	i	.
CC(=O)c1cccc(NC(=S)NC(=O)c2ccc(C)cc2)c1	1	1	2	i	-13	i	.
COc1ccccc1Oc1ccc2c(c1)C(=O)N(c1cccc3ncccc13)C2=O	3	96*	2	i	17	.	112*
Cn1c(=O)[nH]c(=O)c2c1nc(N/N=C/c1ccncc1)n2Cc1ccc(Cl)cc1	1	2	-1	i	-5	i	.
SMILES	GRIN3A LBD mod	MPTP inh	CRFR2-BP ag	TMEM16A act	CRFBP-R2 block	ANO1 block	Rh123 counter	others
CCOC(=O)/C=C/C(=O)Nc1cc(S(=O)(=O)Nc2ccc(OC)cc2)ccc1N1CCOCC1	1	57*	-1	i	-3	.	70*
COc1ccc(NC(=O)c2cccc(N3C(=O)c4cccc([N+](=O)[O-])c4C3=O)c2)cc1	-5	0	-1	i	7	i	.
CCN(CC)S(=O)(=O)c1cc(C)ccc1NC(=S)Nc1cccnc1	-2	53*	-1	i	23	25*	88*
CCOC(=O)C(C)On1c(-c2cccc(Cl)c2)nc2ccc([N+](=O)[O-])cc21 (stereo unspecified)	10*	87*	1	i	32	100*	99*
Cc1ccc(S(=O)(=O)NC(Cc2ccccc2)C(=O)O)cc1 (stereo unspecified)	-1	0	-2	i	3	i	.
Cc1ccc(/C=C/C(=O)NC(=S)Nc2ccc(S(=O)(=O)Nc3cc(C)on3)cc2)cc1	-6	1	0	i	33	i	.
CCCCn1c(/N=C/c2ccc3c(c2)OCO3)nc2ccccc21	7	-1	0	i	4	i	.
O=c1cc(CO)oc(C(Nc2ccccn2)c2ccc(C(F)(F)F)cc2)c1O (stereo unspecified)	0	68*	3	i	-2	i	-14	MPTP swell DR=11*;MPTP cs DR=>80
CCCn1c(N)c(N(CCOC)C(=O)c2c(CC)noc2C)c(=O)[nH]c1=O	-1	-1	-1	i	-4	.	.
CCN(CC)CC(=O)Nc1cc(N(C)C)nc2ccccc12	-2	-1	-1	i	12	i	.
COc1ccc(NC(=O)CC2C(=O)N(c3ccc(F)cc3)C(=S)N2NC(=O)c2ccc(Cl)cc2)cc1 (stereo unspecified)	-2	1	0	i	-16	i	.
CC(C)C1Nc2c(O)cc(Cl)c([N+](=O)[O-])c2C2C=CCC21 (stereo unspecified)	1	92*	33	i	59*	.	78*
COc1ccc(-c2n(CC(=O)OC3CC(C)CCC3C(C)C)c3ccccc3[n+]2C)cc1 (stereo unspecified)	6	50*	5	-6.1*	-32	.	94*
O=C(Nc1cccc(-c2cccc(F)c2)c1)C1CCN(C2CCC2)CC1	0	64*	4	i	-29	i	-8	MPTP swell DR=7.7*;MPTP cs DR=58*
O=C(Nc1ccc(C(F)(F)F)cc1-c1ccccc1)c1ccccc1	-1	0	24	i	-20	i	.
